# An excerpt weighted towards active compounds, which were near 19% of everything screened.
# TDP1 inh: TDP1 (human) enzyme inhibition; Q9NUW8; recombinant TDP1, AlphaScreen DNA substrate cleavage; Potency, µM (series often up to 130 µM), for the others: top-dose activity change, negative = inhibition, most hits filed as inhibitors; 350,000 compounds, 0.28% hits; further: potency means the concentration at half of the fitted maximal effect; on the % scale 0 is the no-effect control and ±100 the full control effect; nearly all actives have a fitted effect of over 40% in size
# Target sequence (Q9NUW8 whole entry, looked up): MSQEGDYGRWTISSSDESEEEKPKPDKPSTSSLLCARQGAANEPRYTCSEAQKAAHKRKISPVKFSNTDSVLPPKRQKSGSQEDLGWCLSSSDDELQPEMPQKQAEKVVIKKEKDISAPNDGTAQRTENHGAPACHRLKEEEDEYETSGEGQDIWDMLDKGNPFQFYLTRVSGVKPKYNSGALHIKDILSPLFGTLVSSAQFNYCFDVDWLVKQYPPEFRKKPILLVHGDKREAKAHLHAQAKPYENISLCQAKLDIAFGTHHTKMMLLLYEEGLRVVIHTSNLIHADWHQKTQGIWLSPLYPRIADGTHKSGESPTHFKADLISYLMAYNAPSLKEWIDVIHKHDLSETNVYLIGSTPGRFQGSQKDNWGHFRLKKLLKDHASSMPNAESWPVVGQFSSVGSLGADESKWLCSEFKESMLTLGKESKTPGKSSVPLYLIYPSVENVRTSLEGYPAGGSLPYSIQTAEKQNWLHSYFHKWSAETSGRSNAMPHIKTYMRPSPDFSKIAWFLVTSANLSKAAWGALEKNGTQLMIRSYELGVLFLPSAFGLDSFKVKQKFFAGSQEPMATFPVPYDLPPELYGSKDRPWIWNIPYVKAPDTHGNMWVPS
#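 E. coli-derived human Tdp1, 1 nM final. Cpd preinc 15 min RT; substrate 15 nM final, 5 min RT; AS bead mix 10 ug/ml final, 10 min RT. Signal loss = tyrosine-FITC cleavage. No-enzyme wells = max signal.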
# TDP1 cell CPT: DT40-hTDP1 cell growth loss with CPT; 420,000 compounds, 12% hits; Potency, µM (highest dose often 46.2 µM), for inactives: top-dose activity change, negative = growth inhibition, hits mostly inhibitors; chicken DT40 Tdp1-/-;hTDP1 cells + 20 nM CPT, ATP luminescence, 48 h; AID 686979; further: potency means the concentration at half of the fitted maximal effect; on the % scale 0 is the no-effect control and ±100 the full control effect; nearly all actives have a fitted effect of over 55% in size
#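 Cell growth measured by CellTiter-Glo luminescence after a minimum 48 h, 37 C compound exposure with 20 nM CPT in Tdp1-knockout DT40 cells stably expressing hTDP1, seeded 400/well; qHTS titration format.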
# HepG2 viability: HepG2 cytotoxicity, counter-screen for TGF-b inhibitors; HepG2 CAGA-GFP viability, ATP luminescence, 18 h; Potency, µM (highest dose often 46.1 µM), inactives show at the highest dose activity change, negative = cytotoxicity, most hits filed as cytotoxic; 410,000 compounds, 0.76% hits; further: potency means the concentration at half of the fitted maximal effect
#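 CellTiter-Glo luminescence gave cytotoxicity after 18 hours at 37 degrees C. The cells were HepG2 CAGA-GFP in 1% FBS DMEM, stimulated with 500 pg/mL TGF-beta after compound addition. %Activity was normalised to no-cell wells (complete cell-killing) and DMSO (no toxicity), and curves were fitted and classified.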
# TDP1 cell noCPT: qHTS for Inhibitors of human tyrosyl-DNA phosphodiesterase 1 (TDP1): qHTS in cells in absence of CPT. DT40 Tdp1-/- hTDP1 cells, no CPT, ATP luminescence, 48 h. Potency, µM (highest dose often 46.2 µM), without a hit: at the top dose activity change, negative = growth inhibition, actives largely listed as inhibitors. 420,000 compounds, 15% hits; further: potency means the concentration at half of the fitted maximal effect; on the % scale 0 is the no-effect control and ±100 the full control effect; nearly all actives have a fitted effect of over 55% in size
#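 Growth of hTDP1-complemented DT40 Tdp1-knockout cells is measured by ATP luminescence after at least 48 hr compound exposure at 37 °C, with DMSO substituting for the 20 nM CPT used in the parallel screen.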
# IL-1B inflam inh: inhibitors of inflammasome signaling (IL-1 beta secretion) | activity change, % at 57.5 µM | THP-1 LPS/ATP IL-1B secretion, AlphaLISA, 16 h; hits give low values | 360,000 compounds, 4.7% hits; in the data active means activity change below about -50%; inconclusive means mostly about -30% to -49%; further: on the % scale 0 is the no-effect control and ±100 the full control effect
#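 Secreted IL-1B measured by AlphaLISA bead assay after 16 h compound exposure of THP-1 cells; compounds (final up to 57.5 uM) added 1 h before LPS (250 ng/mL) and ATP (1.25 mM) stimulation; lower signal means less secretion.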
# TGFb inhibitor: inhibitors of TGF-b signaling | HepG2 CAGA-GFP TGF-b/SMAD3 reporter, GFP fluorescence, 18 h; TGF-beta stimulated, 500 pg/mL final | Potency, µM (top dose mostly 46.1 µM), inactives show at the highest dose activity, negative = inhibition, actives largely listed as inhibitors | 410,000 compounds, 1.2% hits; further: potency means the concentration at half of the fitted maximal effect; on the % scale 0 is the no-effect control and ±100 the full control effect; nearly all actives have a fitted effect of over 65% in size
#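 Using HEPG2 CAGA-GFP reporter cells at 1000 cells/well, we pinned test compounds, stimulated with recombinant TGF-beta (500 pg/mL final) and measured total well GFP after 18 h.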
# Numbers without * were called inactive; ? = inconclusive; · = not tested or not shown; [ ] = remark or other dose. Unless noted, the call rests on the fitted dose curve; in most records, active means well fitted curve in the direction sought with a large enough effect; inconclusive means small, poorly fitted or top-dose-only effect, or another doubt; inactive means no such curve, though single readings can be large; an effect the other way counts as inactive or inconclusive.
SMILES,TDP1 inh,TDP1 cell CPT,HepG2 viability,TDP1 cell noCPT,IL-1B inflam inh,TGFb inhibitor
CC1C/C(=N\Nc2ccc(S(N)(=O)=O)cc2[N+](=O)[O-])CC(C)(C)C1 (stereo unspecified),-2%,?,-95%,?,-79*,?
Nc1ccc(N=Nc2ccccc2)c2cccnc12,·,-2%,-12%,-2%,-21,-15%
CC1=C(C(=O)OC2CCCCCC2)C(c2ccc(Cl)cc2)CC(=O)N1 (stereo unspecified),0%,?,-67%,?,·,?
COc1ccc(/C=C/C(=O)c2ccc3c(c2)OCCO3)cc1[N+](=O)[O-],7%,?,-28%,15µM*,-55*,?
CC1=C(C(=O)N2CCCCCC2)CC(CC(=O)NCCCCc2ccccc2)C(=O)N1CCC1=CCCCC1 (stereo unspecified),·,23µM*,·,18µM*,-67*,·
CC1=N/C(=C/c2ccco2)C(=O)O1,5.6µM*,22%,0%,-4%,11,?
COc1ccc(CNC(=O)Nc2cccc(C(F)(F)F)c2)cc1OC,-8%,?,-6%,9.2µM*,3,9%
CCCCn1c(/C=N/Nc2nc3ccccc3[nH]2)nc2ccccc21,11%,4.6µM*,-42%,5.2µM*,69,11µM*
Clc1cccc(CN2C3=NCCCN3c3ccccc32)c1,·,?,-37%,?,-17,0%
Cc1ccsc1CN(C)CC(=O)Nc1ccccc1C(=O)NC1CC1,1%,12%,1%,0%,14,-13%
CC(/C=N/NC(=O)c1c(Br)cnn1C)=C\c1ccccc1,5%,-20%,-17%,?,-52*,-5%
COc1ccc2nc(N(Cc3cccnc3)C(=O)c3ccco3)sc2c1,0%,-11%,-26%,-4%,·,-5%
COC(=O)c1ccc(N2CCN(c3ccccc3)CC2)c(NC(=O)C2CC2)c1,-3%,21µM*,-29%,16µM*,44,-28%
COc1ccc(Cl)cc1-n1nnc(-c2nsc(NC(=O)c3ccccc3Cl)n2)c1C,2%,-10%,-35%,-12%,·,-6%
O=C(Nc1cccnc1)c1cc(S(=O)(=O)N2CCCCC2)c(Cl)cc1Cl,1%[0.0935 µM],1%,-1%,-6%,-24,-3%
CCOC(=O)c1ccc(NC(=O)C2(c3ccc(Cl)cc3)CCCC2)cc1,0%,16µM*,-30%,?,-20,?
CN1CCN(Cc2c(O)ccc3c(=O)c(Oc4ccccc4Cl)c(C(F)(F)F)oc23)CC1,1%,?,-3%,-7%,8,2%
c1cncc(CNc2nc(-c3ccoc3)nc3ccccc23)c1,·,?,·,21µM*,·,·
CCN(CC)S(=O)(=O)c1cccc(NC(=O)c2cccc(S(=O)(=O)N3CCCC3)c2)c1,-2%[56.1 µM],?,0%,16µM*,-1,-20%
CCCCN1C2=NC(c3ccccc3)CN2c2ccccc21 (stereo unspecified),·,?,6.3µM*,26µM*,-27,-5%
CCN(CC)CCCNc1cc(C)nc2cc(-c3cccs3)nn12,11%,18%,-12%,-4%,-101*,-8%
C[N+]1(CC(=O)c2ccc(Oc3ccccc3)cc2)CCOCC1,·,?,3%,?,·,-1%
COc1ccccc1Nc1nnc(SCc2nnc(-c3cc(OC)c(OC)c(OC)c3)o2)s1,7%,21µM*,-35%,21µM*,-5,-37%
Cc1oc(-c2ccc(Cl)cc2)nc1CN1CCCC(C(=O)NCCc2ccccc2)C1 (stereo unspecified),7%,8.2µM*,-21%,5.8µM*,·,7.1µM*
CN(C(=O)COC(=O)/C=C/c1ccc(C(F)(F)F)cc1)c1c(N)n(Cc2ccccc2)c(=O)[nH]c1=O,·,6.5µM*,-91%,6.5µM*,-4,?
SMILES,TDP1 inh,TDP1 cell CPT,HepG2 viability,TDP1 cell noCPT,IL-1B inflam inh,TGFb inhibitor
Cn1cc([N+](=O)[O-])c(C(=O)NCc2cc3cc(Cl)ccc3[nH]2)n1,-5%,-15%,0%,?,-2,-2%
COc1ccc(C(=O)N2CCc3cc(OC)c(OC)cc3C2)cc1OC,-2%,?,-24%,?,-5,0%
CCCCN(CCCC)C(=O)CSc1nnc(-c2cc(OC)c(OC)c(OC)c2)o1,3%,18µM*,-11%,14µM*,-54*,4%
COc1cc(OC)c2ccc(=O)oc2c1C(CC(=O)N1CCCC1)c1ccc(N(C)C)cc1 (stereo unspecified),13%,?,-11%,?,-4,-17%
COc1ccc(Nc2ccc3c(c2)=NC2(CCCCC2)[N+]=3[O-])cc1,11%,2.6µM*,13µM*,2.6µM*,-97*,3.2µM*
COc1ccc2c(c1)CC/C(=C\c1ccc(OC)c(Cn3cccn3)c1)C2=O,7%,18µM*,-48%,26µM*,-52*,?
CC(=O)Nc1ccc(NC(=O)c2cc(CN3CCCC3)on2)cc1,3%,-1%,-16%,-18%,·,?
COc1ccc2nc(NC(=O)c3ccccc3[N+](=O)[O-])sc2c1,9%,-3%,-50%,3%,-7,0%
Cc1cccc(C)c1C(OCCN(C)C)C1CCCCC1 (stereo unspecified),-3%,18µM*,-21%,?,-8,6%
Cc1ccc(-c2nnc(NCc3nc4ccccc4[nH]3)c3ccccc23)cc1S(=O)(=O)N1CCCCC1,5%,21µM*,-20%,16µM*,-3,-28%
CCCCc1nc2c(c3c1C[C@H](C)OC3)CN(S(=O)(=O)CCCC)CC2,6%[21 µM],·,·,·,·,·
CCc1nnc(NC(=O)CSc2nccn2Cc2ccc(Cl)cc2)s1,8%,-27%,-18%,-29%,·,?
COC(=O)C1(C(=O)OC)Cc2ccccc2N(S(=O)(=O)c2ccc(C)cc2)C1CC(C)=O (stereo unspecified),·,?,·,?,27,·
N#C/C(=C(/O)c1ccco1)c1nc2ccccc2s1,2%,?,-16%,15µM*,-18,?
